Source: PubChem BioAssay (NCATS)
Where “and” joins values, the source holds several entries; their conditions need not be identical. Equal entries are not always repeated. Inconclusive results are not listed. Calls of active or inactive are those of the source. Unless noted, the rule behind the calls is not given here.

Experiments:
[1] = qHTS Assay for Identifying Gametocytocidal Compounds (AID 743244; active = well fitted curve in the direction sought with a large enough effect; an effect the other way counts as inactive or inconclusive;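 note: % is set by controls: 0 for no effect and ±100 for the full control effect; actives lower the fluorescent signal which means gametocytes are killed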); conditions: P. falciparum 3D7 stage III-V gametocytes, alamarBlue, 72 h; max response: stronger effect = lower value
Summary of the method: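 Viability read-out was resazurin reduction (alamarBlue, 24 h) measured at Ex 525/Em 598 nm. Beforehand, late-stage (III-V) 3D7 P. falciparum gametocytes at 20,000 cells/well were incubated with compound 72 h at 37C under 5% CO2.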

[2] = qHTS profiling for inhibitors of Plasmodium falciparum (3D7) proliferation (AID 743322);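 note: infected erythrocytes exposed to compound for 72 h before lysis; 100% = DMSO vehicle wells and 0% = 0.29 µM artemisinin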; conditions: P. falciparum 3D7 proliferation; at 28.7 µM (top of the series) unless noted
Summary of the method: (§1)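 Parasite DNA was quantified by SYBR Green I fluorescence (ex 485, em 535 nm) after overnight lysis in saponin/Triton buffer at room temperature. Cultures at 0.3% parasitemia and 2.5% hematocrit were first exposed to compound for 72 h at 37 C; signals were normalised to artemisinin (0.29 uM) and vehicle wells.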

[3] = qHTS profiling for inhibitors of Plasmodium falciparum (DD2) proliferation (AID 743323); conditions: lower = more inhibition; at 28.7 µM (top of the series) unless noted
Summary of the method: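 1536-well qHTS; infected RBCs 0.3% parasitemia/2.5% Hct final; cpd 72 h 37 C 5% CO2; lysis buffer + SYBR Green I, o/n RT dark; FI 485/535; norm. to 0.29 uM artemisinin and DMSO, plate-stack corrected.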

[4] = qHTS profiling of the MIPE4 collection as inhibitors of Plasmodium falciparum (3D7) proliferation (AID 743344);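 note: scaled between DMSO vehicle wells and 0.29 µM artemisinin as full inhibition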; conditions: P. falciparum 3D7 in erythrocytes, SYBR Green DNA fluorescence, 72 h; at 28.5 µM (top of the series) unless noted
Summary of the method: as §1

[5] = qHTS profiling of the MIPE4 collection as inhibitors of Plasmodium falciparum (DD2) proliferation (AID 743345); conditions: P. falciparum Dd2 in erythrocytes, SYBR Green DNA, 72 h; at 28.5 µM (top of the series) unless noted
Summary of the method: as §1

[6] = qHTS profiling of the MIPE4 collection as inhibitors of Plasmodium falciparum (DD2) proliferation (Rep 2) (AID 743346); conditions: P. falciparum Dd2 in erythrocytes, SYBR Green DNA, 72 h; at 28.5 µM (top of the series) unless noted
Summary of the method: as §1

[7] = qHTS profiling of the MIPE4 collection as inhibitors of Plasmodium falciparum (HB3) proliferation (AID 743347);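 note: plate controls were DMSO vehicle wells for no effect and artemisinin wells for full effect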; conditions: P. falciparum HB3 in erythrocytes, SYBR Green DNA, 72 h; at 28.5 µM (top of the series) unless noted
Summary of the method: as §1

[8] = qHTS profiling for inhibitors of Plasmodium falciparum (HB3) proliferation (AID 743324; active = well fitted curve in the direction sought with a large enough effect; an effect the other way counts as inactive or inconclusive;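 note: 100% = DMSO vehicle wells and 0% = artemisinin-treated control wells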); conditions: Plasmodium falciparum HB3 blood-stage proliferation; at 28.7 µM (top of the series) unless noted
Summary of the method: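 SYBR Green fluorescence (485 ex/535 em) of lysed cultures, incubated overnight at room temperature in the dark, quantifies parasite DNA. Infected erythrocytes at 0.3% parasitemia and 2.5% hematocrit were exposed 72 h; values normalized to DMSO and 0.29 uM artemisinin controls.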

SMILES | max response [1] | remaining parasite growth % (stronger effect = lower value) [2] | activity, percent of control [3] | parasite growth, % of DMSO control [4] | parasite growth remaining, % of DMSO control (lower = more inhibition) [5] | parasite growth, % of control (lower = inhibition) [6] | growth, % of control [7] | remaining proliferation (% of control), lower = more inhibition [8]
CCn1c(-c2nonc2N)nc2cnc(Oc3cccc(NC(=O)c4ccc(OCCN5CCOCC5)cc4)c3)cc21 | 33.1% (inactive) | 15.3% | 20.7% | 13.1% | 57.9% | 22.1% | 3.64% | 
CN(C)C(=O)c1ccc(S(=O)(=O)c2ccc(NC(=O)[C@@](C)(O)C(F)(F)F)c(Cl)c2)cc1 | 2.79% (inactive) | 67.3% | 97.4% | 34.8% | 96.7% | 95.9% | 62% | 
CC(c1cc2ccccc2s1)N(O)C(N)=O (stereo not given) | 2.55% (inactive) | 101% [at 57.5 µM] | 101% [at 57.5 µM] | 94.1% | 98.2% | 140% | 101% | 
N[C@@H]1CONC1=O | 2.44% (inactive) and 21.1% (inactive) |  |  | 398% | 120% | 80.9% | 650% | 
O=c1ncn2nc(Sc3ccc(F)cc3F)ccc2c1-c1c(Cl)cccc1Cl | 5.63% (inactive) | 32.8% | 80.3% | 17.6% | 76.3% | 18.7% | 13.6% | 
O=c1n(CCCN2CCN(c3cccc(Cl)c3)CC2)nc2ccccn12 | 8.61% (inactive) and 11.5% (inactive) |  |  | 60.5% | 82.9% | 72.8% | 92.5% | 
COc1cc(Oc2ccnc3cc(OC)c(OC)cc23)ccc1NC(=O)NC(C)c1nccs1 (stereo not given) | 6.55% (inactive) | 69.7% | 56.8% | 22.7% | 85.4% | 40.3% | 71.5% | 
CN[C@@H](C)C(=O)N[C@H]1CCCC[C@H]2CC[C@@H](C(=O)N[C@@H](c3ccccc3)c3cn(CCCCc4ccc(CCCCn5cc([C@@H](NC(=O)[C@@H]6CC[C@@H]7CCCC[C@H](NC(=O)[C@H](C)NC)C(=O)N76)c6ccccc6)nn5)cc4)nn3)N2C1=O |  | -0.81% | 0.253% | 5.44% | 8.15% | 9.02% | 3.6% | -1.02%
COc1ccc(-c2ccc3c(N4CCOCC4)nc(N4C[C@@H](C)O[C@@H](C)C4)nc3n2)cc1CO |  | 20.8% | 25.3% | 6.12% | 15.1% | 17.2% | 5.91% | 
CCCc1nc2c(C)cc(-c3nc4ccccc4n3C)cc2n1Cc1ccc(-c2ccccc2C(=O)O)cc1 |  | 103% | 94% | 6.42% | 16.2% | 21.8% | 7.75% | 66.6%
NC(=O)c1ccc(-c2nc(-c3ccc4c(c3)OCCO4)c(-c3ccccn3)[nH]2)cc1 |  | 15.5% | 4.9% | 25.9% | 18.9% | 18.6% | 12.9% | 13.2%
O=C(O)COCCN1CCN(C(c2ccccc2)c2ccc(Cl)cc2)CC1 (stereo not given) | -12% (inactive) and 28.9% (inactive) |  |  | 82.3% | 104% | 72.8% | 91% | 
CCn1cc(C(=O)O)c(=O)c2cc(F)c(N3CCNC(C)C3)c(F)c21 (stereo not given) | 19.5% (inactive) and 11.6% (inactive) and 13.2% (inactive) |  |  | 49.1% | 68.3% | 83.6% | 91.5% | 
CC(C=CC1=C(C)CCCC1(C)C)=CC=CC(C)=CC(=O)O |  |  |  | 76.8% and 52.8% | 85.9% and 87.9% | 81.2% and 51.5% | 106% and 85.5% | 
CC(C)(N)C(=O)N[C@H](COCc1ccccc1)C(=O)N1CCC2(CC1)CN(S(C)(=O)=O)c1ccccc12 |  | 88.9% | 10.9% | 22.8% | 10.9% | 7.19% | 26.2% | 
Cc1cccc(-c2nn(C(=S)Nc3ccccc3)cc2-c2ccnc3ccccc23)n1 |  | 91.2% | 87.9% | 40.4% | 86.3% | 66.8% | 99.5% | 79.6%
CCCCNc1cc(C(=O)O)cc(S(N)(=O)=O)c1Oc1ccccc1 | -3.91% (inactive) and 1.19% (inactive) |  |  | 87.9% | 99.3% | 102% | 84% | 
NNCCc1ccccc1 | -2.24% (inactive) and 11.6% (inactive) |  |  | 88.8% | 24.6% | 79.6% | 96.6% | 
N=c1nc(N2CCCCC2)cc(N)n1O | 1.66% (inactive) and 5.64% (inactive) |  |  | 6.29% | 33.6% | 7.66% | 3.91% | 
CCN(CC)CCCC(C)Nc1nc(C)cc(Nc2ccc3nc(C)cc(N)c3c2)n1 (stereo not given) |  | 29.9% | 17.1% | 25% | 21.1% | 14.4% | 20% | 
COc1ccc([C@@H]2CC(=O)c3c(O)cc(O[C@@H]4O[C@H](CO[C@@H]5O[C@@H](C)[C@H](O)[C@@H](O)[C@@H]5O)[C@@H](O)[C@H](O)[C@@H]4O)cc3O2)cc1O |  |  |  | 83.3% and 61.8% | 90.3% and 85.6% | 120% and 81.3% | 92% and 93.5% | 
Cc1cnc(Nc2ccc(OCCN3CCCC3)cc2)nc1Nc1cccc(S(=O)(=O)NC(C)(C)C)c1 |  | 1.03% | 52.4% | 6.36% | 25.8% | 11% | 2.63% | 
